Compounds with a hit are over-represented: about 10% of the library has one in this group of screens.
Luciferase inh – Photinus pyralis luciferase inhibition; P08659; purified P. pyralis luciferase, luminescence, biochemical; Potency, µM (doses to about 115 µM), hits mostly inhibitors; 2.5% of 76,000 active; AID 1347043; note: nearly all actives have a fitted effect of over 65% in size
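Inhibitors were tested against purified firefly luciferase in a biochemical, low-substrate format (both substrates at 10uM) and luminescence measured with a CCD imager.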
GPT2 inh – GPT2 alanine aminotransferase inhibition | Q8TD30 | Recombinant GPT2, coupled pyruvate oxidase/HRP Amplex Red fluorescence | Potency, µM (top dose mostly 57.7 µM), for the others: at the top dose activity change, negative = inhibition, usual class: inhibitors | 0.25% of 100,000 active; note: nearly all actives have a fitted effect of over 60% in size
Target sequence (Q8TD30 whole entry, looked up): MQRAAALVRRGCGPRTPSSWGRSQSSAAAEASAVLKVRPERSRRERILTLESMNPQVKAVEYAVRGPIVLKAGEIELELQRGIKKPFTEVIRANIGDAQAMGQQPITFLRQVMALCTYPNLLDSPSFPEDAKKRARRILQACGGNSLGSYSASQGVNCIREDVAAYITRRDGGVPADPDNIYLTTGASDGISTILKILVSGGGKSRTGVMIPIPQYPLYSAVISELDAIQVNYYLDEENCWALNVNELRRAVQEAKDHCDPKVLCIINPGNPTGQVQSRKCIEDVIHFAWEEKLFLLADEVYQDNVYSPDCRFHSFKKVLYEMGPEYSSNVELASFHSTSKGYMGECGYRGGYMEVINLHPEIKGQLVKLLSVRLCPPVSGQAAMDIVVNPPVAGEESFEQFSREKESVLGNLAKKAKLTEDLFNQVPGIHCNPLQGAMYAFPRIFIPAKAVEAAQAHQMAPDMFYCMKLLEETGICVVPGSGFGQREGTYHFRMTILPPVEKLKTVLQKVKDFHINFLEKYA
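Fluorescence read-out: pyruvate from GPT2 turnover coupled to pyruvate oxidase, HRP and Amplex Red (0.2mM ThPP, 0.2U/mL PO and HRP, 50uM Amplex final). Substrates 250uM a-KG, 2mM L-alanine; enzyme 10ng/uL; 30 min RT.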
NPR1 antag – human Npr1 receptor antagonism; AID 1347048; Potency, µM (titrated, usually from 46.3 µM), for the others: at the highest dose activity change, negative = inhibition, usual class: inhibitors; P16066; 1.6% of 76,000 active; HEK293 hNpr1 GloSensor cGMP, ANP-stimulated luminescence; calls by dose curve; note: nearly all actives have a fitted effect of over 60% in size
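HEK293 cells stably expressing human Npr1 and cGMP GloSensor pGS-40F, loaded 2 h with 2% GloSensor reagent, given compound 30 min at room temperature. Luminescence read before and 20 min after 0.1 nM hNppA.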
3T3 cytotox – cytotoxic compounds in NIH 3T3 cells | AID 1345082 | 4.3% of 94,000 active | Potency, µM (titrated, usually from 96.7 µM), for inactives: at the highest dose activity change, negative = cytotoxicity, most hits filed as inhibitors | NIH 3T3 viability, CellTiter-Glo ATP luminescence, 48-72 h; note: nearly all actives have a fitted effect of over 55% in size
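Mouse fibroblast NIH 3T3 cells, 400 per well, received compound via pintool and were incubated for 48 or 72 hr prior to CellTiter-Glo ATP luminescence measurement.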
HEK cytotox – HEK 293 cell cytotoxicity; HEK 293 viability, ATP luminescence (CellTiter-Glo), 48-72 h; Potency, µM (highest dose often 115 µM), without a hit: top-dose activity change, negative = cytotoxicity, usual class: inhibitors; 6.6% of 94,000 active; AID 1345083; note: nearly all actives have a fitted effect of over 60% in size
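Read-out: CellTiter-Glo ATP luminescence. Cells: HEK 293, 250 cells/well. Exposure: 48 or 72 hr, 37 degree Celsius.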
The depositor's hits bear a star; i = inactive; ? = inconclusive; . = not tested or not shown; [ ] = dose if it differs, or a comment. Unless noted, calls come from the whole dose curve; as a rule, active = well fitted curve in the direction sought with a large enough effect; inconclusive = small, poorly fitted or top-dose-only effect, or another doubt; inactive = no such curve, though single readings can be large; an effect the other way counts as inactive or inconclusive. % is set by controls: 0 for no effect and ±100 for the full control effect; potency is the fitted concentration of half-maximal effect.

SMILES	Luciferase inh	GPT2 inh	NPR1 antag	3T3 cytotox	HEK cytotox
CCCN1CCCC12Cc1ccccc1CN(C(=O)CCNC(C)=O)C2 (centres undefined)	.	3.5%	.	-1.9%	-5.7%
COc1ccc(CNC(=O)c2cc3c(s2)CCN(C(=O)c2ccc(C)cc2)C3)cc1	i	i	-13.1%	?	?
O=C(c1nccc2ccccc12)N1CCc2c(nc(-c3ccc(F)cc3)[nH]c2=O)C1	i	i	-11.6%	14.1µM*	?
CCOc1ccc(-c2cc3c(=O)n(CCNC(=O)c4ccc(C)cc4)ccn3n2)cc1	i	1.5%	1.0%	i	i
Cc1ccc(-c2noc([C@@H]3Cc4nc[nH]c4CN3C(=O)NC3CCCCC3)n2)cc1	i	?	-22.5%[70.6 µM]	?	1.7%[172 µM]
C[C@H](O)C(=O)N1CCc2ccc(S(=O)(=O)NCCOc3ccccc3)cc2C1	i	i[11.5 µM]	-1.1%	-13.6%	?
CCn1c2c(c(=O)n1-c1ccccc1)CCN(Cc1cncc(OC)c1)C2	i	i	2.4%[70.6 µM]	100µM*	i
O=C(c1nc(-c2ccccc2)c2ccccn12)N1CCN(c2ncccn2)CC1	i	-3.2%	1.9%	-21.4%	79.4µM*
CNC(=O)N1CCC(C2CCN(C(=O)Cc3ccccc3)C2)CC1 (centres undefined)	i	-13.4%	1.9%	-10.4%	-22.4%
O=C(NCc1ccc2c(c1)OCO2)C1CCCCN1Cc1ccc(-c2ccsc2)cc1 (centres undefined)	.	4.0%	.	12.6µM*	22.4µM*
CN(C)c1ccc(CN2CC(N3CCc4ccccc43)C2)cc1	i	i	-6.4%[70.6 µM]	89.1µM*	89.1µM*
Cc1cn2nc(C(=O)N3CCC(C)CC3)cc2c(N(C)Cc2ccccc2)n1	i	0.3%	17.2%	35.5µM*	?
Cc1ccc(-n2c(C3CCN(C(=O)Cc4cccc(F)c4)CC3)n[nH]c2=O)cc1	i	2.9%	14.9%	10µM*	-0.9%
c1ccc(-c2nnc3ccc(N4CCc5ccccc5C4)nn23)nc1	i	3.2%[88.5 µM]	4.2%[70.6 µM]	?	70.8µM*
CCOc1cc(C(=O)NC2CCN(c3cc(-c4ccccc4)[nH]n3)CC2)cc(OCC)c1OCC	i	1.4%	-0.8%	?	44.7µM*
CC(=O)NC[C@@H]1C=C(C)[C@H](Cc2nc3ccccc3[nH]2)C[C@H]1C(C)C	i	i	-21.0%[70.6 µM]	?	?
CCC1Oc2ccc(NC(=O)c3ccc(F)cc3F)cc2CN(Cc2ccc(Cl)cc2)C1=O (centres undefined)	i	-1.5%	-1.9%	?	?
O=C1CN(Cc2ccc(-c3cc(F)cc(F)c3)cc2)CCN1c1cc(Cl)ncn1	i	?	0.8%	?	?
O=C(c1ccco1)N1CCC(c2nc(C3CCOCC3)no2)C1 (centres undefined)	i	-1.3%	18.6%	0.0%	4.0%
O=C(C1CCCC1)N1CC2(CCN(Cc3ccccn3)C2)Cc2ccccc21 (centres undefined)	.	-12.6%	.	?	?
COCCO[C@H]1C(=O)N(C2CCN(Cc3ccccc3C#N)CC2)[C@H]1c1ccncc1	i	4.3%	-1.5%	-16.3%	-6.5%
COCCNC(=O)Cc1c[nH]c2ncc(-c3ccccc3)cc12	i	i	-0.3%[70.6 µM]	?	-16.5%[172 µM]
CNC(=O)[C@@H]1CN(C(=O)c2ccc3ncccc3c2)C[C@H]1COC	i	-4.8%	-26.7%	-10.0%	-17.0%
Cc1ccccc1C(=O)NC1CCN(Cc2cccc(-c3ccc(F)c(F)c3)c2)CC1	.	-18.0%	.	?	50.1µM*
COc1cccc(Nc2cc3[nH]ccc3c(C(=O)NCc3c(C)cc(C)[nH]c3=O)n2)c1	?	4.2%[88.5 µM]	0.8%[70.6 µM]	39.8µM*	70.8µM*
CN(Cc1ccc(F)cc1)c1ccc2ncc(Nc3cccc(N[S+](C)(=O)[O-])c3)n2n1	i	-9.0%	?	31.6µM*	35.5µM*
Cc1oc(-c2ccccc2)nc1CC(=O)NCc1cc2n(n1)CCNC2	i	-1.7%	0.0%	-3.9%	-15.2%
COc1ccc(-c2cnc3n2CC(C(=O)N2CCCCC2)CC3)cc1 (centres undefined)	i	-10.0%	-25.4%	-20.6%	?
COc1cccc(-c2cnc([C@@H]3COCCN3Cc3cnc4ccccc4c3)[nH]2)c1	i	3.1%[88.5 µM]	-28.1%[70.6 µM]	-21.7%[138 µM]	100µM*
Cc1nn(-c2ccccn2)c(C)c1[C@@H]1C=C[C@@H](NC(=O)NC(C)C)C1	?	-17.8%[88.5 µM]	0.6%[70.6 µM]	?	-23.5%[172 µM]

Source: PubChem BioAssay
